# PubChem BioAssay (NCI)
# Compounds without any hit were thinned out: in the full panel of roughly 83,000, 20% have a hit.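 How to read the values: 0–100, growth inhibition (40 = 60% inhibited); 0, no net growth; -100 to 0, cell death (-40 = 40% of starting cells died; -100 = all dead).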 Unmarked numbers belong to inactive results. The source made the active and inactive calls. Rule for the calls: active = growth percent below 10; inactive = the rest.
# Assays:
# Test in all cases: NCI-60 one-dose screen, 48 h (100 = growth as untreated, 0 = no growth, -100 = all killed)
# Settings in all cases: 10 µM unless noted
# SR leukemia = system: SR leukemia
# RPMI-8226 leukemia = system: RPMI-8226 leukemia
# OVCAR-8 ovarian = system: OVCAR-8 ovarian
# OVCAR-5 ovarian = system: OVCAR-5 ovarian
# OVCAR-4 ovarian = system: OVCAR-4 ovarian
# SK-OV-3 ovarian = system: SK-OV-3 ovarian
# IGROV1 ovarian = system: IGROV1 ovarian
# OVCAR-3 ovarian = system: OVCAR-3 ovarian
# HS 578T breast = system: HS 578T breast
# NCI/ADR-RES ovarian = system: NCI/ADR-RES ovarian
# T-47D breast = system: T-47D breast
# BT-549 breast = system: BT-549 breast
# MDA-MB-435 melanoma = system: MDA-MB-435 melanoma
# SW-620 colon = system: SW-620 colon
# MCF7 breast = system: MCF7 breast
# HCT-116 colon = system: HCT-116 colon
# HCC-2998 colon = system: HCC-2998 colon
# KM12 colon = system: KM12 colon
SMILES,growth (SR leukemia),growth (RPMI-8226 leukemia),growth (OVCAR-8 ovarian),growth (OVCAR-5 ovarian) [%],growth (OVCAR-4 ovarian),growth (SK-OV-3 ovarian),growth (IGROV1 ovarian),growth (OVCAR-3 ovarian),growth (HS 578T breast),growth (NCI/ADR-RES ovarian) [%],growth (T-47D breast),growth (BT-549 breast),growth (MDA-MB-435 melanoma),growth (SW-620 colon),growth (MCF7 breast),growth (HCT-116 colon),growth (HCC-2998 colon),growth (KM12 colon)
CC1(C)NCCC[C@]2(C)[C@H]3CC=C4[C@@H]5C[C@@](C)(CO)CC[C@]5(C)CC[C@@]4(C)[C@]3(C)CC[C@@H]12,-1.3% (active),20.1%,83.4%,83.3,60.8%,93.1%,56.7%,72.4%,52.7%,74.2,57.7%,78.5%,51.5%,74.1%,40.7%,21%,60.5%,52.8%
CC1(C)[C@H](O)CC[C@]2(C)[C@@H]1CC[C@@]13C[C@@H](CC[C@H]12)[C@@](O)(CO)C3,103%,108%,110%,106,117%,109%,113%,112%,97.9%,106,105%,90.3%,107%,108%,99.3%,-70.1% (active),105%,116%
N#CSCC1CC(O)(c2ccccc2)C(c2ccccc2)C(c2ccc(F)cc2)O1 (configuration not stated),-3.15% (active),12.4%,44.6%,51.3,15.8%,80.2%,17.1%,-84.2% (active),-11.2% (active),35.3,9.18% (active),5.69% (active),-0.166% (active),-1.6% (active),5.64% (active),-63.9% (active),74.8%,4.67% (active)
COc1ccncc1C#Cc1cncc(C(=O)Nc2ccc(CN3CCN(C)CC3)c(C(F)(F)F)c2)c1,9.65% (active),25.8%,36.7%,22.2,30.7%,32.7%,11.3%,43.5%,11.8%,54.6,55.9%,50.9%,15.4%,4.42% (active),6.1% (active),8.44% (active),40.9%,6.75% (active)
CCOc1cc(CNc2ccc(N3CCOCC3)c(C(=O)O)c2)ccc1OC,94.2%,100%,95.2%,102,102%,120%,103%,105%,95.6%,102,103%,108%,104%,98.5%,82.2%,119%,99.9%,100%
Cc1c2c(cc[n+]1Cc1ccccc1)c1ccc(OCc3ccccc3)cc1n2Cc1ccccc1,-52.5% (active),-21.6% (active),-70.9% (active),13.5,-3.79% (active),7.67% (active),-65.1% (active),-97.1% (active),-35.9% (active),65,-4.02% (active),-90.4% (active),-93.8% (active),-88.1% (active),-23.1% (active),-95.6% (active),-81.8% (active),-98.4% (active)
Clc1cc(Cl)cc(N2N=C(c3cccc(Nc4ccncc4)c3)CC2c2ccc(Br)cc2)c1 (configuration not stated),3.33% (active),21.3%,-13.7% (active),77.2,2.37% (active),83.3%,12.3%,57.6%,46.7%,51.2,81.1%,112%,-14.7% (active),-72.1% (active),-46.4% (active),108%,-39.9% (active),-34.3% (active)
N/C(=N\N=C\c1cc2ccccc2s1)N/N=C/c1cc2ccccc2s1,96.8%,99.8%,107%,104,102%,94.3%,93.7%,107%,102%,103,95.5%,78.5%,106%,103%,82.7%,-69.7% (active),103%,103%
O=C1OC(=O)C2C1CC=CC2c1ccccc1 (configuration not stated),55%,93.8%,95.3%,85.6,83.4%,81.8%,84.6%,104%,76.7%,91.1,91.5%,93.1%,102%,86.7%,89%,97.3%,79.9%,84.8%
